Assay outcomes deposited in PubChem by The Scripps Research Institute Molecular Screening Center.
Only some compounds are listed: those with a hit (about 3.5% of all), similar ones and a draw of the others.
FBW7 act: activators of human E3 ligase FBW7. Q969H0. 650,000 compounds, 0.13% hits. AlphaScreen FBW7–phospho-cyclin E peptide binding, activator screen. normalized activity (activation), % at 26.1 µM; in the data active means normalized activity above about 1.9%;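 further: purified mutant Fbw7 with reduced substrate affinity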
MITF primary: inhibitors of human MITF; O75030; AlphaScreen MITF homodimerization, bead proximity signal; inhibition, % at 2.6 µM; 650,000 compounds, 0.91% hits; in the data active means inhibition above about 50%;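 further: 0% = vehicle wells with protein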
GPR151 ag: activators of human GPR151; PathHunter beta-arrestin GPR151 cells, luminescence; 650,000 compounds, 1% hits; Q8TDV0; activation, % at 11.2 µM; in the data active means activation above about 4.9%;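 further: 0% = median of compound wells and 100% = cells with positive control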
TEAD-YAP inh: TEAD-YAP interaction inhibition | 640,000 compounds, 1.4% hits | AID 1259422 | HEK-TIYL cells, TEAD-Gal4/YAP UAS-luciferase luminescence | inhibition, % at 9.12 µM; in the data active means inhibition above about 32%;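 further: 0% = median of test compound wells and 100% = reference inhibitor wells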
GPR151 confirm: human GPR151 activation, confirmation screen; shares compounds with GPR151 ag; GPR151 PathHunter beta-arrestin cells, luminescence, 90 min; % of EA-reagent control over plate median; activation, % at 11.2 µM; 6,700 tested, under 10 active; AID 1508609;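 active means mean percent activation across replicates above the confirmation screen cutoff of 4.91%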
GPR119 ag: counter-screen for GPR151 activators: effect on human GPR119. shares compounds with GPR151 ag. GPR119 PathHunter beta-arrestin cells, luminescence, 90 min; 0 = compound-well median, 100 = enzyme-acceptor control. activation, % at 11.2 µM. 6,700 compounds, 0.3% hits. AID 1508611;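 active means mean percent activation in the counterscreen above 29.09%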;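 further: counterscreen on off-target GPR119 to flag nonselective hits from the GPR151 activator screen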
Target sequence (Q8TDV5 whole entry, looked up): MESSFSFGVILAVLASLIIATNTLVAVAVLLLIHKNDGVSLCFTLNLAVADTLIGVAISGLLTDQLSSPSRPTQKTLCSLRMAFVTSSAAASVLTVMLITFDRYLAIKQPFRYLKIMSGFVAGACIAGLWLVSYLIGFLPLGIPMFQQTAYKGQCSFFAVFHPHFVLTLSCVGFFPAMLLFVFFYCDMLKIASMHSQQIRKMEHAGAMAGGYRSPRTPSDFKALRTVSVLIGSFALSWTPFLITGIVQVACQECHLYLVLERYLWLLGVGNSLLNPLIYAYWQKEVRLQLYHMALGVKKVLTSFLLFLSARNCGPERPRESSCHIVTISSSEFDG
* = called active by the depositor; ! = not confirmed by another sample.

For O=C(O)CCCc1c[nH]c2ccccc12 the results were FBW7 act -0.1, MITF primary 7.2, GPR151 ag 5.0*!, TEAD-YAP inh -5.6, GPR151 confirm -0.1 and GPR119 ag 3.2.
`COC(=O)c1cc(CNC(=O)C(C)C)cc(NS(=O)(=O)c2ccccc2Cl)c1` gave FBW7 act 0.1, MITF primary -7.4, GPR151 ag 5.6*, TEAD-YAP inh -9.4, GPR151 confirm 0.4 and GPR119 ag 17.2.
Screening COc1ccccc1N1CCN(CCN2CCN(C)CC2)CC1 returned FBW7 act -0.1, MITF primary 4.8, GPR151 ag 12.5*, TEAD-YAP inh -2.0, GPR151 confirm 0.2 and GPR119 ag -10.6.
COc1ccc(C2/C(=C(/O)c3ccc(C)cc3)C(=O)C(=O)N2CCCC(=O)O)c(OC)c1 (stereo not drawn) was read as FBW7 act -0.3, MITF primary -9.0, GPR151 ag 7.8*, TEAD-YAP inh 7.9, GPR151 confirm 1.0 and GPR119 ag 9.7.
`COc1ccc(CNc2nc3nc(C)c(C)c(=O)n3[nH]2)cc1` gave FBW7 act 0.0, MITF primary -11.8, GPR151 ag 5.5*, TEAD-YAP inh -11.2, GPR151 confirm 1.3 and GPR119 ag 16.8.
`O=[N+]([O-])c1ccc(Nc2ccc(Br)cc2)nc1` gave FBW7 act -0.1, MITF primary -11.2, GPR151 ag 0.4 and TEAD-YAP inh -21.0.
O=c1c2sccc2nc(SCc2ccccc2Cl)n1C1CCCCC1 was read as FBW7 act 0.1, MITF primary 2.2, GPR151 ag 0.7 and TEAD-YAP inh -2.8.
For CCCNC(=O)c1cc(I)c(OC)c(OCC)c1 the results were FBW7 act 0.2, MITF primary 9.2, GPR151 ag -0.5 and TEAD-YAP inh -4.0.
For COCCCN1C(=S)NC2c3cccc(OC)c3OC1(C)C2C(=O)Nc1ccc(C)cc1C (stereo not drawn) the results were FBW7 act 0.0, MITF primary 10.3, GPR151 ag 4.7 and TEAD-YAP inh 10.1.
`COc1cc(/C=N/NC(=O)C(=O)NCc2ccccc2)ccc1O` gave FBW7 act 0.0, MITF primary 3.9, GPR151 ag 0.2 and TEAD-YAP inh 2.9.
For OCCNCCCCOc1cccc(Cl)c1 the results were FBW7 act 0.2, MITF primary 15.1, GPR151 ag -0.1 and TEAD-YAP inh 11.2.
`CCCC1=NN2C(=N)/C(=C/c3ccc(-c4ccc(C(=O)OCC)cc4)o3)C(=O)N=C2S1` gave FBW7 act -0.1, MITF primary 3.5, GPR151 ag 5.2*, TEAD-YAP inh -0.1, GPR151 confirm 1.0 and GPR119 ag 18.6.
Screening Nc1ccccc1-c1nc2ccccc2[nH]c1=O returned FBW7 act -0.1, MITF primary 3.9, GPR151 ag 5.9*, TEAD-YAP inh -54.5, GPR151 confirm -2.2 and GPR119 ag -15.5.
Screening Cc1ccc(-n2nc3ccc(N)cc3n2)cc1Cl returned FBW7 act -0.1, MITF primary -4.7, GPR151 ag -0.9 and TEAD-YAP inh -20.2.
Screening CS(=O)(=O)C1=C(O)C(=O)N(CCO)C1c1ccccc1 (stereo not drawn) returned FBW7 act -0.1, MITF primary -20.3, GPR151 ag -0.4 and TEAD-YAP inh 10.8.
Cc1cccc(NC(=O)CSc2nsc(SCC(=O)Nc3cccc(C)c3)n2)c1 was read as FBW7 act 0.1, MITF primary -6.2, GPR151 ag -0.8 and TEAD-YAP inh -2.0.
Screening O=C(O)CCCC(=O)N1CCC(N2C(=O)Cc3ccccc32)CC1 returned FBW7 act -0.3, MITF primary -5.5, GPR151 ag 9.2*, TEAD-YAP inh -5.7, GPR151 confirm -0.7 and GPR119 ag -11.1.
Screening N#Cc1ccc(NC(=O)COC(=O)C2COc3ccccc3O2)cc1 (stereo not drawn) returned FBW7 act 0.2, MITF primary 1.8, GPR151 ag 7.8*, TEAD-YAP inh 1.6, GPR151 confirm 0.4 and GPR119 ag 1.4.
Screening COc1ccc(C(=O)NC2CC2)cc1OC1CCN(C2Cc3ccccc3C2)CC1 returned FBW7 act -0.1, MITF primary 3.6, GPR151 ag 11.3*, TEAD-YAP inh -22.9, GPR151 confirm -0.3 and GPR119 ag -0.9.
Screening COc1ccc(/C(=N/O)C(C)(C)NO)cc1 returned FBW7 act -0.2, MITF primary -2.5, GPR151 ag 5.1*, TEAD-YAP inh 6.8, GPR151 confirm -0.6 and GPR119 ag -1.6.
Screening CC(C)CC1=NN(C(=O)C(=O)NCCc2ccccc2)C(O)(C(F)(F)F)C1 (stereo not drawn) returned FBW7 act -0.1, MITF primary 0.0, GPR151 ag 5.5*, TEAD-YAP inh -2.0, GPR151 confirm -0.5 and GPR119 ag 1.1.
`COCCn1c(-c2ccncc2)nn(CO)c1=S` gave FBW7 act -0.2, MITF primary -2.0, GPR151 ag -0.9 and TEAD-YAP inh 10.2.
CC(C)n1cnc2c(NCc3cccnc3)nc(NCCCN3CCCC3=O)nc21 was read as FBW7 act -0.1, MITF primary -1.8, GPR151 ag -0.4 and TEAD-YAP inh 0.0.
`O=[N+]([O-])c1ccc(N/N=C/c2cccc(O)c2O)c(S(=O)(=O)N2CCOCC2)c1` gave FBW7 act -0.7, MITF primary -35.5, GPR151 ag -0.4 and TEAD-YAP inh -19.3.
Screening COc1ccccc1Nc1nc2nonc2nc1Nc1cccc(Br)c1 returned FBW7 act -0.3, MITF primary 2.4, GPR151 ag 0.2 and TEAD-YAP inh 21.0.
`COc1ccc(-n2nc([N+](=O)[O-])c(N3CCCC3)[n+]2[O-])cc1` gave FBW7 act -0.2, MITF primary -4.5, GPR151 ag -0.9 and TEAD-YAP inh 0.2.
`Cc1noc(C)c1-c1cc(NCCCN2CCCC2=O)ncn1` gave FBW7 act -0.1, MITF primary 2.3, GPR151 ag 5.9*, TEAD-YAP inh -3.5, GPR151 confirm -0.7 and GPR119 ag -6.6.
CCCCOc1ccc(C2C3=C(CC(C)(C)CC3=O)Nc3ccccc3N2C(=O)CC)cc1 (stereo not drawn) was read as FBW7 act 0.0, MITF primary -8.6, GPR151 ag 6.7*, TEAD-YAP inh 4.8, GPR151 confirm 1.1 and GPR119 ag 10.3.
For O=C(O)C1CCC(N2C(=O)c3cccc([N+](=O)[O-])c3C2=O)CC1 (stereo not drawn) the results were FBW7 act 0.0, MITF primary -5.0, GPR151 ag 5.2*, TEAD-YAP inh 3.8, GPR151 confirm -1.0 and GPR119 ag -0.9.
`O=[N+]([O-])c1c(Nc2ccc(Br)cc2F)ccc2nonc12` gave FBW7 act -0.1, MITF primary 7.5, GPR151 ag 5.0*, TEAD-YAP inh 15.6, GPR151 confirm 0.1 and GPR119 ag -6.9.
Screening CC(C)(c1ccccc1)c1ccc(OC(=O)Nc2ccc(Cl)c(Cl)c2)cc1 returned FBW7 act -0.1, MITF primary -2.1, GPR151 ag 5.4*, TEAD-YAP inh -3.9, GPR151 confirm 0.9 and GPR119 ag 1.5.
